Experimental data published in PubChem BioAssay (Tox21).
Several values for one entry are separate records, joined by “and”; a condition that tells them apart may be missing. Equal values may be shown once. Records with an inconclusive call do not appear. The source holds several records for some structures; these can differ, active in one and inactive in another. Activity calls are given as the source filed them. Unless noted, calls come from the whole dose curve; as a rule, active = well fitted curve in the direction sought with a large enough effect in the repeat runs; inconclusive = weak or mixed curves; inactive = no such curve, though single readings can be large; an effect the other way counts as inactive or inconclusive.

Assays:
[1] = qHTS assay to identify aromatase inhibitors - cell viability counter screen (AID 743084);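 note: cells stimulated with testosterone during compound exposure; nearly all actives have a fitted effect of over 55% in size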; note: potency is the fitted concentration of half-maximal effect
[2] = target: Aryl hydrocarbon receptor (Homo sapiens) (UniProt P35869); test: qHTS assay to identify small molecule that activate the aryl hydrocarbon receptor (AhR) signaling pathway (AID 743085); note: nearly all actives have a fitted effect of over 15% in size; note: potency is the fitted concentration of half-maximal effect;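 for activation: HG2L7.5c1 human HepG2 liver cells with stably integrated DRE-driven firefly reporter; series mostly up to about 70 µM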
Summary of the method: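 Cell line HG2L7.5c1 (human hepatoma, 20× DRE-luc). Plated, 5 h 37C, compound/DMSO added, 24 h 37C. CellTiter-Fluor 30 min 37C → fluorescence; then ONE-Glo 30 min RT → luminescence.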

[3] = qHTS assay to identify small molecule that activate the aryl hydrocarbon receptor (AhR) signaling pathway - cell viability counter screen (AID 743086); note: nearly all actives have a fitted effect of over 45% in size; note: potency is the fitted concentration of half-maximal effect
Summary of the method: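 Cytotoxicity counter screen: CellTiter-Fluor signal (30 min, 37 C) in 4000 HepG2 cells/well carrying the DRE-luciferase reporter, following 24 h compound exposure at 37 C.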

[4] = target: Peroxisome proliferator-activated receptor gamma (Homo sapiens) (UniProt P37231); test: qHTS assay to identify small molecule agonists of the peroxisome proliferator-activated receptor gamma (PPARg) signaling pathway (AID 743094; active = well fitted activation curve with a large enough effect in the signal ratio in the repeat runs, not every such curve was filed as active; the % refers to the signal ratio)
Summary of the method: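 GeneBLAzer PPARg UAS-bla HEK293H cells were plated, rested 5 h, then exposed to compounds for 17 h at 37C. Beta-lactamase activity was read by LiveBLAzer B/G FRET substrate fluorescence after 1 h at room temperature.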

[5] = target: Peroxisome proliferator-activated receptor gamma (Homo sapiens) (UniProt P37231); test: qHTS assay to identify small molecule antagonists of the peroxisome proliferator-activated receptor gamma (PPARg) signaling pathway (AID 743191; calls by dose curve; note: series mostly up to about 63 µM; nearly all actives have a fitted effect of over 30% in size)
Summary of the method: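 Beta-lactamase reporter under UAS control in HEK293H PPARg-bla cells; compound treatment 17 h at 37C. Read-out: fluorescence intensity after 1 h room-temperature incubation with LiveBLAzer B/G FRET substrate.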

[6] = qHTS assay to identify small molecule antagonists of the peroxisome proliferator-activated receptor gamma (PPARg) signaling pathway - cell viability counter screen (AID 743194); note: nearly all actives have a fitted effect of over 55% in size
Summary of the method: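 Viability was measured as CellTiter-Glo luminescence in GeneBLAzer PPARg UAS-bla HEK293H cells. These cells had been exposed 17 h at 37 C to compounds together with rosiglitazone at 50 nM final, with the beta-lactamase readout taken in the same wells.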

[7] = qHTS assay for small molecule agonists of the antioxidant response element (ARE) signaling pathway - cell viability counter screen (AID 743203; calls by dose curve; note: nearly all actives have a fitted effect of over 55% in size; note: potency is the fitted concentration of half-maximal effect)
Summary of the method: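 ARE-bla HepG2 cells were plated, rested 5 h at 37C/5% CO2, then exposed to compounds in DMSO for 16 h. Viability was read as CellTiter-Glo luminescence after 30 min at room temperature, in the same wells as the ARE screen.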

[8] = qHTS assay for small molecule activators of the heat shock response signaling pathway - cell viability counter screen (AID 743209); note: nearly all actives have a fitted effect of over 50% in size
Summary of the method: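 HSE-bla HeLa cells plated overnight, then exposed to Tox21 compounds (23 nL in DMSO) for 5 h at 37 C. After the bla reporter read, CellTiter-Glo was added in the same wells and luminescence read after 30 min at room temperature.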

[9] = qHTS assay for small molecule activators of the heat shock response signaling pathway (AID 743210; active = well fitted activation curve with a large enough effect in the signal ratio in the repeat runs, with a control signal flat, not every such curve was filed as active; the % refers to the signal ratio;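 note: HeLa cells with beta-lactamase reporter driven by heat shock elements; series mostly up to about 63 µM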)
Summary of the method: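 In HSE-bla HeLa cells, 5 h compound incubation (37 C) precedes addition of LiveBLAzer B/G substrate; after 2.5 h at room temperature, fluorescence intensity indicates reporter induction.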

[10] = qHTS assay to identify small molecule agonists of the peroxisome proliferator-activated receptor delta (PPARd) signaling pathway - cell viability counter screen (AID 743211); note: nearly all actives have a fitted effect of over 55% in size
Summary of the method: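 HEK293H PPARd-bla, 3000 cells/well; 5 h preincubation 37C/5% CO2; cpd in DMSO, 17 h 37C; B/G FRET substrate 2 h RT; CellTiter-Glo 30 min RT, luminescence.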

[11] = target: Peroxisome proliferator-activated receptor delta (Homo sapiens) (UniProt Q03181); test: qHTS assay to identify small molecule agonists of the peroxisome proliferator-activated receptor delta (PPARd) signaling pathway (AID 743212; calls by dose curve)
Summary of the method: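 HEK293H UAS-bla reporter cells, human PPARd system; compounds delivered in DMSO after 5 h plating, then at 37 C. Beta-lactamase FRET read, 2 h RT substrate step.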

[12] = qHTS assay to identify small molecule antagonists of the peroxisome proliferator-activated receptor delta (PPARd) signaling pathway - cell viability counter screen (AID 743213); note: nearly all actives have a fitted effect of over 50% in size
Summary of the method: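 Cytotoxicity counter screen: CellTiter-Glo luminescence read 30 min after addition, in the same wells as the reporter assay. There, PPARd UAS-bla HEK293H cells (3000/well) were treated 17 h at 37 C with compound and 300 nM L165041.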

[13] = target: Peroxisome proliferator-activated receptor delta (Homo sapiens) (UniProt Q03181); test: qHTS assay to identify small molecule antagonists of the peroxisome proliferator-activated receptor delta (PPARd) signaling pathway (AID 743215; active = well fitted inhibition curve with a large enough effect in the signal ratio in the repeat runs, not every such curve was filed as active; the % refers to the signal ratio;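 note: cells stimulated with agonist L165041 at 300 nM final during compound exposure; series mostly up to about 62 µM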)
Summary of the method: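 PPARd-bla HEK293H cells (UAS-bla reporter) preincubated 5 h, then given compound plus 300 nM final L165041 agonist for 17 h at 37 C. Beta-lactamase activity read by LiveBLAzer B/G FRET substrate fluorescence after 2 h at room temperature.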

[14] = target: Bile acid receptor (Homo sapiens) (UniProt Q96RI1); test: qHTS assay to identify small molecule antagonists of the farnesoid-X-receptor (FXR) signaling pathway (AID 743217; active = well fitted inhibition curve with a large enough effect in the signal ratio in the repeat runs, not every such curve was filed as active; the % refers to the signal ratio)
Summary of the method: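 FXR-UAS-bla HEK 293T cells (beta-lactamase reporter) given compound plus chenodeoxycholic acid (50 uM final), 16 h at 37C. LiveBLAzer B/G FRET substrate added for 2 h at room temperature; fluorescence read.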

[15] = target: Bile acid receptor (Homo sapiens) (UniProt Q96RI1); test: qHTS assay to identify small molecule agonists of the farnesoid-X-receptor (FXR) signaling pathway (AID 743220; active = well fitted activation curve with a large enough effect in the signal ratio in the repeat runs, not every such curve was filed as active; the % refers to the signal ratio)
Summary of the method: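 Beta-lactamase reporter under UAS control in GeneBLAzer FXR HEK 293T cells (5000/well) measured with LiveBLAzer FRET substrate after 2 h at room temperature. Compound exposure lasted 16 h at 37C.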

[16] = qHTS assay to identify small molecule antagonists of the farnesoid-X-receptor (FXR) signaling pathway - cell viability counter screen (AID 743221; active = well fitted cell-killing curve with a large enough effect in the repeat runs, not every such curve was filed as active; note: nearly all actives have a fitted effect of over 50% in size)
Summary of the method: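 Luminescence from CellTiter-Glo measures cytotoxicity in GeneBLAzer FXR-UAS-bla HEK 293T cells. Cells were exposed to compounds with 50 uM chenodeoxycholic acid (final) for 16 h at 37 C, in wells also used for the reporter readout.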

[17] = target: Vitamin D3 receptor (Homo sapiens) (UniProt P11473); test: qHTS assay to identify small molecule agonists of the vitamin D receptor (VDR) signaling pathway (AID 743222; calls by dose curve)
Summary of the method: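 VDR-bla cells plated 4 h at 37 C, then exposed to compounds for 16 h at 37 C. Beta-lactamase reporter activity measured by fluorescence after 2 h room-temperature loading with LiveBLAzer B/G FRET substrate.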

[18] = target: Vitamin D3 receptor (Homo sapiens) (UniProt P11473); test: qHTS assay to identify small molecule antagonists of the vitamin D receptor (VDR) signaling pathway (AID 743223; active = well fitted inhibition curve with a large enough effect in the signal ratio in the repeat runs, not every such curve was filed as active; the % refers to the signal ratio)
Summary of the method: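 Antagonist mode uses 1alpha,25-dihydroxyvitamin D3 at 3 nM final as stimulus. VDR-bla cells receive compounds in DMSO, incubate 16 h at 37C, then a beta-lactamase FRET substrate for 2 h at room temperature before fluorescence measurement.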

[19] = qHTS assay for small molecule agonists of the antioxidant response element (ARE) signaling pathway (AID 743202; active = well fitted activation curve with a large enough effect in the signal ratio in the repeat runs, not every such curve was filed as active; the % refers to the signal ratio)
Summary of the method: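 An ARE-responsive beta-lactamase gene stably integrated in HepG2 cells serves as reporter. After 5 h plating and 16 h compound incubation at 37 C, fluorescence of the B/G FRET substrate was measured.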

[20] = qHTS assay to identify small molecule agonists of the farnesoid-X-receptor (FXR) signaling pathway - cell viability counter screen (AID 743218); note: nearly all actives have a fitted effect of over 45% in size
Summary of the method: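 FXR-UAS-bla HEK 293T cells exposed to compounds for 16 h at 37C. Cytotoxicity read in the same wells by CellTiter-Glo luminescence after 30 min at room temperature, following the beta-lactamase FRET read.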

Measured: Potency

Peroxisome proliferator-activated receptor gamma (Homo sapiens), sequence (P37231 whole entry, looked up): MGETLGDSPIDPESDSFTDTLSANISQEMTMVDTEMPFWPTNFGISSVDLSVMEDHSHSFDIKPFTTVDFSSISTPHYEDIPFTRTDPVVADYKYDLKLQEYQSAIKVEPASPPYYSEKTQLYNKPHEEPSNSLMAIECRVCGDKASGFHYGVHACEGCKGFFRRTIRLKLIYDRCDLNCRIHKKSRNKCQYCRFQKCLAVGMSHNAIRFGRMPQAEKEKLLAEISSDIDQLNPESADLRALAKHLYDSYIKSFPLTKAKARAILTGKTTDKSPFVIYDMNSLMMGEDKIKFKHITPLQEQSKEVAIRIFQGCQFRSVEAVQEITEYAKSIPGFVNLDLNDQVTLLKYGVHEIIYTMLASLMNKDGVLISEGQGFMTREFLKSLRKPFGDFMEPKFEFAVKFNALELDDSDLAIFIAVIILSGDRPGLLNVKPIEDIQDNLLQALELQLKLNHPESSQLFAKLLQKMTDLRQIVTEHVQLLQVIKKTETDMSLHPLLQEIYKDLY
Vitamin D3 receptor (Homo sapiens), sequence (P11473 whole entry, looked up): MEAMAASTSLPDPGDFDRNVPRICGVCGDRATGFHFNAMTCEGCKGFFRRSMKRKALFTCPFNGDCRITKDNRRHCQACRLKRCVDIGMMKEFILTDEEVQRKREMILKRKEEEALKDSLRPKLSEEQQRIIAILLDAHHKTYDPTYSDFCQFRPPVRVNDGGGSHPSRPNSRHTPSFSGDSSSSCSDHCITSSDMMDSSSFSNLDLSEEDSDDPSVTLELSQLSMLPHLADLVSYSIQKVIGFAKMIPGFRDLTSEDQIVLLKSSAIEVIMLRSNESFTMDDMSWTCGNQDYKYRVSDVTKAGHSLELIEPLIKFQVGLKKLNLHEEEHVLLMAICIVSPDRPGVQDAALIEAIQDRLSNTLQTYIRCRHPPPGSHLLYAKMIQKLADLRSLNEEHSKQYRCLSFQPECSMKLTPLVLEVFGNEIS
Bile acid receptor (Homo sapiens), sequence (Q96RI1 whole entry, looked up): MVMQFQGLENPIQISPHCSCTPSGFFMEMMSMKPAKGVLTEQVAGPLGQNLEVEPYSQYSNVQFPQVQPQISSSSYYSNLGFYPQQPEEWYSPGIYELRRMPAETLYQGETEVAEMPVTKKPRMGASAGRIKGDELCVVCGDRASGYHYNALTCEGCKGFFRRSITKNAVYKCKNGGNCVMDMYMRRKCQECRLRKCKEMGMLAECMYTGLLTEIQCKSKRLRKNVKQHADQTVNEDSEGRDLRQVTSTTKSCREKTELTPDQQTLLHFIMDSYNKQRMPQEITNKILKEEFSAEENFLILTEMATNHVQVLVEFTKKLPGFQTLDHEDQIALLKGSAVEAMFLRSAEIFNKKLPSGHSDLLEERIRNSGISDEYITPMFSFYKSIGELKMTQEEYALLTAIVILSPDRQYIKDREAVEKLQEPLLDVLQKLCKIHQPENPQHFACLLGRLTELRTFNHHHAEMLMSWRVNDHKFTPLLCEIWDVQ
Peroxisome proliferator-activated receptor delta (Homo sapiens), sequence (Q03181 whole entry, looked up): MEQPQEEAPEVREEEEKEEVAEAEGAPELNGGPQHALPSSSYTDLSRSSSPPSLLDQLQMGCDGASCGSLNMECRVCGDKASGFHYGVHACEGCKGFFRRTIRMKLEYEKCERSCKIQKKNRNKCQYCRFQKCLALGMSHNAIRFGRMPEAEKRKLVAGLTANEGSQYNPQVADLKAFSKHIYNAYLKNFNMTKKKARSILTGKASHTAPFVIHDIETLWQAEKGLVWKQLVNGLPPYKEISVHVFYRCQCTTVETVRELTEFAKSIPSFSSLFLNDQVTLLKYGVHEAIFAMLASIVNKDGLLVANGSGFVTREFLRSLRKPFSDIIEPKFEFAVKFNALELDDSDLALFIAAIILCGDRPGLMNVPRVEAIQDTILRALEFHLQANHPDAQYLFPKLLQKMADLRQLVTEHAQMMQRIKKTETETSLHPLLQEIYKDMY
Aryl hydrocarbon receptor (Homo sapiens), sequence (P35869 whole entry, looked up): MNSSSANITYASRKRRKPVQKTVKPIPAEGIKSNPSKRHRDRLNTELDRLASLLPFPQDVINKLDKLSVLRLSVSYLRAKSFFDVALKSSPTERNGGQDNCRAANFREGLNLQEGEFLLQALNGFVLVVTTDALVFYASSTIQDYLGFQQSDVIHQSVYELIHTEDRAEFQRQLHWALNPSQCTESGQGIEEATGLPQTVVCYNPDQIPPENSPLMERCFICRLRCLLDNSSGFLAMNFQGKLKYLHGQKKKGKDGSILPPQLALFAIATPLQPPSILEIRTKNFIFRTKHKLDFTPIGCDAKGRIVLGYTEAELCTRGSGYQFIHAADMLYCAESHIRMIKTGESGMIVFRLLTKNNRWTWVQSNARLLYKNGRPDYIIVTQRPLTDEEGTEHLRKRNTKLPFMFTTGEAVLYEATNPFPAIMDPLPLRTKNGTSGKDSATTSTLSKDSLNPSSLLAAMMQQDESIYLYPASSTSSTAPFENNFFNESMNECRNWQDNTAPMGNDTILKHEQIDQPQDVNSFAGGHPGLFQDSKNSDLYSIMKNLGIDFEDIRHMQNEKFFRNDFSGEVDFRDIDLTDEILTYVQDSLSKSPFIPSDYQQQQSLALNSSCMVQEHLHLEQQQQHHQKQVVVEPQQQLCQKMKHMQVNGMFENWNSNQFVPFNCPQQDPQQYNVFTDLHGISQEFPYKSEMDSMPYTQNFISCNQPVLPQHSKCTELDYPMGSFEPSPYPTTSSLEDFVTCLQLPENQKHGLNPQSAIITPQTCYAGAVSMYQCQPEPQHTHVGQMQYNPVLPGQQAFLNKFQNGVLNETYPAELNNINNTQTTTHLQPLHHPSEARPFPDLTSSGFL

Cc1ccc(O)c(-n2nc3ccccc3n2)c1
active: [2] 21.1 µM and 60.6 µM and 17.2 µM
inactive: [1] | [3] | [4] | [5] | [6] | [7] | [8] | [9] | [10] | [11] | [12] | [13] | [14] | [15] | [16] | [17] | [18]

CN(C)C=O
inactive: [1] | [2] | [3] | [4] | [5] | [6] | [19] | [7] | [8] | [9] | [10] | [12] | [14] | [15]

CCOC(=O)C(C)(C)Oc1ccc(Cl)cc1
inactive: [1] | [2] | [3] | [4] | [5] | [6] | [7] | [8] | [9] | [10] | [11] | [12] | [13] | [14] | [15] | [16] | [17] | [18]

COC(=O)c1ccc(C=O)cc1
inactive: [1] | [2] | [3] | [4] | [5] | [6] | [19] | [7] | [8] | [10] | [11] | [12] | [13] | [14] | [15] | [16] | [17] | [18]

COc1ccccc1O
inactive and 24.5 µM (active): [7]
inactive: [1] | [2] | [3] | [4] | [5] | [6] | [19] | [8] | [9] | [10] | [11] | [12] | [13] | [14] | [15] | [17] | [18]

NC(=O)N1c2ccccc2C=Cc2ccccc21
inactive: [1] | [2] | [3] | [4] | [5] | [6] | [7] | [8] | [10] | [11] | [12] | [13]

Cc1cccc2ccccc12
inactive: [1] | [2] | [3] | [4] | [5] | [6] | [7] | [8] | [9] | [11] | [12] | [13] | [14] | [20] | [15] | [17] | [18]

O=[N+]([O-])c1ccc(O)cc1
inactive: [2] | [4] | [5] | [6] | [7] | [8] | [9] | [11] | [12] | [13] | [20] | [17] | [18]
active: [1] 63.5 µM
54.5 µM (active) and inactive: [3]

CC(C)(C)CC(C)(C)c1ccc(O)c(-n2nc3ccccc3n2)c1
inactive: [1] | [2] | [3] | [4] | [5] | [19] | [7] | [8] | [9] | [11] | [12] | [13] | [15] | [16] | [17] | [18]

CC(C)CC(C)CC(O)CC(C)C (centres undefined)
inactive: [1] | [2] | [3] | [4] | [5] | [6] | [7] | [8] | [9] | [11] | [12] | [13] | [14] | [20] | [15] | [16] | [17]

CC1(C)O[C@@H]2[C@@H](CO[C@@]3(COS(N)(=O)=O)OC(C)(C)O[C@@H]23)O1
inactive: [1] | [2] | [3] | [4] | [5] | [6] | [7] | [8] | [9] | [10] | [12] | [17] | [18]

COC(=O)C1CCC(C(=O)OC)CC1 (centres undefined)
inactive: [1] | [2] | [3] | [4] | [5] | [6] | [7] | [8] | [9] | [11] | [12] | [13] | [14] | [15] | [16] | [17] | [18]

CCCCCCCCCCCCCC(=O)OC(C)C
inactive: [1] | [2] | [3] | [5] | [6] | [7] | [8] | [9] | [10] | [11] | [12] | [13] | [14] | [20] | [15] | [16] | [17] | [18]

CCCCNC(=O)NS(=O)(=O)c1ccc(N)cc1
inactive: [1] | [2] | [3] | [5] | [6] | [19] | [7] | [8] | [11] | [12] | [13] | [17] | [18]

C1CNCCN1
inactive: [1] | [2] | [3] | [5] | [6] | [19] | [7] | [8] | [12] | [20] | [17] | [18]

O=C1CCCCCN1
inactive: [1] | [2] | [3] | [5] | [6] | [19] | [7] | [8] | [10] | [11] | [12] | [13] | [14] | [20] | [15] | [16] | [17] | [18]
